Vaccinia Venus – vaccinia inhibition (Venus reporter) | Vaccinia virus Venus reporter expression, fluorescence | Potency, µM (doses to about 36.5 µM), without a hit: at the highest dose activity change, negative = inhibition, actives largely listed as inhibitors | actives 0.46% (n = 330,000) | AID 720580; calls by dose curve; tested in A549 cells; further: potency means the concentration at half of the fitted maximal effect; nearly all actives have a fitted effect of over 30% in size
FMDV inh – antivirals against foot and mouth disease virus. FMDV antiviral cell-based qHTS. Potency, µM (top dose mostly 57.9 µM), for the others: at the top dose activity change, negative = inhibition, usual class: inhibitors. actives 1.2% (n = 410,000). AID 1159524; calls by dose curve; tested in HEK293T cells; further: read-out not given here; potency means the concentration at half of the fitted maximal effect; nearly all actives have a fitted effect of over 45% in size
Vaccinia mCherry – vaccinia inhibition (mCherry reporter) | Vaccinia virus mCherry reporter infection, fluorescence | Potency, µM (series often up to 36.5 µM), without a hit: at the highest dose activity change, negative = inhibition, actives largely listed as inhibitors | actives 0.63% (n = 310,000) | AID 720579; calls by dose curve; tested in A549 cells; further: potency means the concentration at half of the fitted maximal effect; nearly all actives have a fitted effect of over 35% in size
HCV inhibitor – inhibitors of hepatitis C virus infection; AID 651820; Potency, µM (doses to about 41.8 µM), inactives show at the highest dose activity change, negative = inhibition, hits mostly inhibitors; Huh7.5.1 HCVcc-Cre infection, luciferase reporter, 44 h; actives 3.4% (n = 340,000); active means well fitted inhibition curve with a large enough effect; inconclusive means small, poorly fitted or top-dose-only effect, or another doubt; inactive means no such curve, though single readings can be large or run the other way; further: potency means the concentration at half of the fitted maximal effect
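Infectious HCVcc-Cre (~0.5 moi) was added to cells just after compound, with cells seeded 4 h earlier at 1,000 per well. Luciferase activity after 44 h culture reported infection; substrate was incubated 15 min at room temperature before reading.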
HCMV inh – blocks human cytomegalovirus replication; HFF cells, HCMV-luciferase reporter, 72 h; active compounds read low; activity change, negative = inhibition, % at 57.5 µM; actives 4.5% (n = 410,000); in the data active means activity change below about -60%; inconclusive means no clear call, values can overlap the other calls; inactive means above about -39%
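Human foreskin fibroblasts infected with luciferase-reporter HCMV at MOI 1 PFU/cell, compounds at two doses. Luciferase measured 72 h post infection; normalized to buffer-only basal and Salinomycin (10uM) controls.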
* marks the source's active call; other numbers are inactive results; i = inactive; ? = inconclusive; nt = no result shown; + = active, no number; [ ] = remark or other dose. Sampled rows, rich in hits. Any-hit rate of the full collection: about 7.3%. On the % scale 0 is the no-effect control and ±100 the full control effect.

SMILES | Vaccinia Venus | FMDV inh | Vaccinia mCherry | HCV inhibitor | HCMV inh
Cc1ccc(OCCn2c(Br)nc3c2c(=O)n(C)c(=O)n3C)cc1 | nt | 0% | nt | 8.9µM* | ?
Cc1nn(Cc2c(Cl)cccc2Cl)c(C)c1NC(=O)c1cc(C(C)C)on1 | -20% | -9% | -24% | ? | -98*
COc1ccc(C(=O)CCN2CCCCCC2)cc1 | nt | -19% | nt | -18% | 14
COCCn1c(=O)c(-c2ccc(Cl)cc2)nc2cnc(N3CCOCC3)nc21 | nt | -14% | nt | nt | nt
O=C(Nc1nc2ccccc2[nH]1)c1ccccc1OC(F)F | -7% | -39% | -2% | -13% | 80
O=C(Nc1ccccc1)C1Cc2c(-c3cccc(F)c3)ccnc2O1 (stereo not drawn) | -8% | -13% | 14% | nt | -31
COc1cc(-c2nnc3n2N=C(c2ccccc2)CS3)cc(OC)c1OC | ? | ? | ? | 10µM* | 4
Cc1ccc(C(C(=O)NC(C)(C)C)N(CCCN2CCOCC2)C(=O)c2ccc(-c3ccccc3)[nH]2)o1 (stereo not drawn) | -1% | 21% | -2% | 13% | -74*
COc1cccc(-c2nc(CS(=O)(=O)CC(=O)NCCN3CCOCC3)c(C)o2)c1 | -19% | 7% | i | -7% | -33
Cc1cc(C)n(-c2nc(NCC3CCCO3)c3c4c(sc3n2)COC(C)(C)C4)n1 (stereo not drawn) | ? | ? | nt | ? | -29
COc1cc2c(cc1OC)C(C)N(C(=S)NC(=O)c1ccccc1)CC2 (stereo not drawn) | -12% | ? | -23% | ? | -61*
CCOC(=O)c1cccc(NC(=O)N2CC=C(c3c[nH]c4ccccc34)CC2)c1 | -2% | -8% | -8% | nt | 0
CC(c1ccccc1)n1c(-c2cccs2)nc2c(c(=O)c3ccccc3n2C)c1=O (stereo not drawn) | -11% | ? | -1% | 14µM* | 5
CC(=O)Nc1ccccc1OCC(=O)c1cc(C)n(Cc2cccs2)c1C | nt | ? | nt | ? | -94*
COc1ccccc1N1CCN(C(=O)c2cnn(C(C)(C)C)c2C2CCN(C(=O)OC(C)(C)C)CC2)CC1 | -2% | -22% | -11% | nt | 26
Cc1ccc(-c2nnn(CC(=O)N(CC(=O)NC3CCCC3)c3cccc(F)c3)n2)o1 | 14% | 11% | -5% | -13% | -85*
CC(C)Oc1ccc(C(=O)Nc2nc3ccccc3[nH]2)cc1 | -5% | 7.9µM* | 52% | ? | -60*
Cc1cnc(Nc2nc3ccccc3o2)nc1C(=O)Nc1cccc(C(F)(F)F)c1 | nt | 3% | nt | 6.3µM* | -74*
CCc1ccc(NC(=O)CN2C(=O)C3(SCC(=O)N3c3ccc(F)c(F)c3)c3ccccc32)cc1 (stereo not drawn) | ? | 0% | ? | nt | ?
O=C1NC(=O)N(Cc2ccccc2F)C1=O | -14% | -3% | i | 14% | 9
CCOC(=O)c1[nH]c2c(c1Cc1ccccc1)C(=O)CC(c1ccc(OC)cc1)C2 (stereo not drawn) | -10% | 12% | -12% | nt | -30
CN(Cc1ccccc1)c1ncc(C=O)s1 | -19% | -7% | i | 10% | -63*
CCc1cccc(CC)c1NC(=O)Cn1nnc2sc3c(c2c1=O)CCCC3 | -5% | 0% | -11% | nt | -6
COc1ccc(Cn2c(=O)c3oc4ccccc4c3n(Cc3ccc(F)cc3)c2=O)cc1 | -2% | -12% | -9% | nt | -19
COc1ccc(Nc2nnc(-c3ccc(C)cc3)c3ccccc23)cc1C(=O)N1CCCCC1 | ? | ? | -30% | ? | -73*
SMILES | Vaccinia Venus | FMDV inh | Vaccinia mCherry | HCV inhibitor | HCMV inh
CCOC(=O)/C(C#N)=C/c1cc(C)n(-c2ccccc2)c1C | -5% | 0% | -15% | 32µM* | ?
CCOC(=O)c1ccc(NC(=O)CSc2nc(-c3cccs3)cc(C(F)(F)F)c2C#N)cc1 | -11%[7.34 µM] | -9% | -8%[7.34 µM] | nt | -18
Cc1nc2sc(-c3ccccc3)cc2c(=O)n1-n1cccc1 | -8% | -16% | nt | -6% | 11
CCN(c1ccccc1)S(=O)(=O)c1ccc(C(=O)Nc2cccc(C)n2)cc1 | nt | ? | nt | 11µM* | 19
Cc1nnc(SCC(=O)N/N=C/c2ccc(-c3ccc(C)c(Cl)c3)o2)s1 | -21% | -24% | -5% | 1% | -65*
COc1ccc(OC)c(CCNC(=O)Cn2nc(C)n3c(cc4sccc43)c2=O)c1 | -10% | -7% | 5% | nt | 0
CCN1C(=O)S/C(=C/c2ccc(Sc3nc4ccccc4[nH]3)o2)C1=O | -23% | 16µM* | -29% | ? | -65*
O=C(C1CCC(=O)N(C2CCCC2)C1)N1CCN(c2ccc(Cl)cc2)CC1 (stereo not drawn) | nt | -28% | nt | -12% | -15
Cc1nc(Nc2ccc(C(=O)O)cc2)sc1-c1ccccc1 | -8% | 7.1µM* | i | 21% | 14
O=[N+]([O-])c1cc([N+](=O)[O-])c(Oc2cncc(Cl)c2)cc1NN1CCCCC1 | ? | -10% | ? | 13% | ?
Cc1ccc(S(=O)(=O)N2CCN(CCNC(=O)C(=O)Nc3ccc(F)cc3)CC2)cc1 | -13% | 3% | -12% | 11% | -67*
O=[N+]([O-])c1ccc(C(c2sc3nc(-c4ccco4)nn3c2O)N2CCC3(CC2)OCCO3)cc1 (stereo not drawn) | 10% | 7% | 6% | nt | 8
O=C(NC12CC3CC(CC(C3)C1)C2)c1ccc([N+](=O)[O-])o1 | nt | ? | nt | -5% | -70*
COc1ccc(S(=O)(=O)Nc2ccc3c(c2)C(=O)N([C@H](C)CO)C[C@H](C)[C@@H](CN(C)Cc2ccncc2)OCCCC[C@@H](C)O3)cc1 | -23% | 12% | i | nt | -1
Cc1csc2ncnc(NNC(=O)c3ccc(Cl)cc3)c12 | -5% | ? | -28% | 7.9µM* | -38
Cc1ccc(N2CCN(C(=O)C(=O)c3cccc([N+](=O)[O-])c3)CC2)cc1 | -10% | -3% | ? | nt | 2
Cc1ccc(OCC(=O)Nc2cccc(-c3nnc(-c4ccccc4)o3)c2)c(C)c1 | nt | -20% | nt | ? | 14
Cc1cccc(Nc2nc3c(s2)CCCC3)c1 | -16% | -24% | -27% | -8% | 63
COc1ccccc1-c1nnc(C2CCN(C(=O)c3ccccc3C)CC2)o1 | -15% | 6% | -14% | nt | -10
CCCCCc1c(-c2cccc(OC)c2)ncn1CCc1ccccc1OC | -23% | 28µM* | -22% | nt | -95*
COc1cccc(CNC(=O)Cn2nc(C)c3c(C)n(-c4ccc(C)cc4)nc3c2=O)c1OC | nt | ? | nt | -10% | ?
CC1(C)CC2CC(C)(CN2S(=O)(=O)c2ccc(C(=O)Nc3ccc(Cl)c(S(=O)(=O)N4CCOCC4)c3)cc2)C1 (stereo not drawn) | -12% | ? | -11% | ? | -98*
COc1ccc(CCNC(=O)CC(c2ccccc2)c2cc(C)ccc2O)cc1OC (stereo not drawn) | nt | 18µM* | nt | 10µM* | nt
Cc1cc(C)nc(Sc2ccc3nnnn3n2)n1 | 3.5µM* | 3% | 0.5µM* | 7% | -37
CCOc1ccc(CNC(=O)CN2N=C(c3ccccc3)CCC2=O)cc1OC | 0% | -8% | -8% | nt | 6
Cn1c(=O)c2c(nc(CN3CCN(c4ccccc4)CC3)n2CCCc2ccccc2)n(C)c1=O | -9% | -1% | -12% | 18% | 43

Source: PubChem (National Center for Advancing Translational Sciences (NCATS))
